Screening results (PubChem BioAssay)
ABCB6 inh 2: blocks the human ABCB6 transporter | Q9NP58 | K562-ABCB6 porphyrin accumulation, flow cytometry, 1 h; stronger effect = lower value | fluorescence ratio to DMSO, % at 10 µM | 0.19% of 360,000 active | AID 602162;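 active means fluorescence ratio to DMSO below 75%, the collection mean minus 3 SD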;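 further: signal is porphyrin accumulated inside mitochondria; 100% equals median channel fluorescence of DMSO control wells; lower ratio means ABCB6 inhibition with less porphyrin fluorescence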
Exocytosis inh: blocks lytic granule exocytosis; TALL-104 LAMP-1 surface exposure, flow cytometry; cells stimulated with thapsigargin and PMA; inhibition, % at 10 µM; 0.66% of 360,000 active;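 active means inhibition above about 55%, limit read from the data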
NR1D1 modulator: Rev-erb alpha (human) modulation; P20393; Rev-erbα–FITC-DNA binding, fluorescence polarization, 90 min; 0.79% of 370,000 active; activity, % at 10 µM;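 active means activity above about 14%, limit read from the data; passing the limit was not always enough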;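 further: 0% = DMSO wells with 35 nM protein and 100% = DMSO wells with 750 nM protein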
Target sequence (P20393 whole entry, looked up): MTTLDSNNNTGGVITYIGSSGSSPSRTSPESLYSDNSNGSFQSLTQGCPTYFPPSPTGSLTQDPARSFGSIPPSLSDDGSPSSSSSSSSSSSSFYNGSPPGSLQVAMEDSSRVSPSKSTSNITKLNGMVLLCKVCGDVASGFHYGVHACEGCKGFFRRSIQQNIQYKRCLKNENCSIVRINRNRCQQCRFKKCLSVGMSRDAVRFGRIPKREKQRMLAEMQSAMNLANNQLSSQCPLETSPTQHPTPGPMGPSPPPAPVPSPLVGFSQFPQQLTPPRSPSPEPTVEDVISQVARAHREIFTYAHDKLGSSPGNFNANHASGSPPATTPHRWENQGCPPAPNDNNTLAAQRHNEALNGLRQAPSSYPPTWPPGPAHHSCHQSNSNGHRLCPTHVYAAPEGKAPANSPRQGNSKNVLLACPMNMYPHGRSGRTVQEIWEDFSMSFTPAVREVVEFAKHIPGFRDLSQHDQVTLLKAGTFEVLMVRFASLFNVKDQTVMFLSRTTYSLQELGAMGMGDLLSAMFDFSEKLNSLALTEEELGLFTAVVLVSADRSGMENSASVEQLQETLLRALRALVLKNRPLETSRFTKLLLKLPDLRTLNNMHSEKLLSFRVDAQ
PG9 Ab binder: PG9 antibody binding by small molecule | TR-FRET gp120-PG9 antibody binding | inhibition, % at 6.7 µM | 0.43% of 360,000 active; in the data active means inhibition above about 8.5%
VLA-4 inh: inhibition in a human VLA-4 binding assay; inhibition, % (about 7 µM as worked out from the volumes in the protocol); 0.2% of 330,000 active; VLA-4 expressing cells, ligand binding flow cytometry; in the data active means inhibition above about 50%
Granule exo CP1: lytic granule exocytosis inhibition; shares compounds with Exocytosis inh; TALL-104 cells, LAMP-1 externalization, flow cytometry; stimulated with PMA plus thapsigargin; inhibition, % at 10 µM; 11% of 1,500 active; in the data active means inhibition above about 60%;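 further: 0% = stimulated vehicle wells and 100% = unstimulated wells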
Active calls of the source: *; i = inactive; · = no result given. Most compounds without a hit are left out; they make up all but 2% or so of the library.

SMILES | ABCB6 inh 2 | Exocytosis inh | NR1D1 modulator | PG9 Ab binder | VLA-4 inh | Granule exo CP1
CCOC(=O)N1CCN(C(=O)CSc2ccc3nnc(-c4cccnc4)n3n2)CC1 | 103.0 | 87.3* | 3.1 | -0.7 | 1.3 | -13.1
CNC[C@H]1Oc2c(NS(=O)(=O)c3cccs3)cccc2C(=O)N([C@H](C)CO)C[C@@H]1C | 98.0 | 77.2* | 6.0 | -0.2 | 10.9 | -3.3
C=CCN(C(=O)CCc1ccccc1OC)c1nc(-c2ccc(S(C)(=O)=O)cc2)cs1 | 97.0 | 82.6* | 6.8 | -1.1 | 11.6 | -11.6
CCc1nccn1C(=O)c1cnn2c(C(F)F)cc(-c3ccc(C)cc3)nc12 | 97.0 | 89.3* | -2.0 | -0.5 | 12.3 | 37.0
Cc1cc(NC(=O)CCCS(=O)(=O)c2nc(-c3cccs3)cc(C(F)(F)F)n2)no1 | 85.0 | 60.8* | -4.6 | 0.7 | 23.2 | 17.5
COC(=O)C1CN(Cc2ccc(F)cc2)CCS(=O)(=O)N1Cc1cn(Cc2ccc(C)cc2)nn1 (configuration not stated) | · | · | 0.1 | · | · | ·
COC(=O)C1=C(C)N(Cc2ccccc2C(F)(F)F)C(=NCc2ccc(C(F)(F)F)cc2)NC1c1cccc(Cl)c1 (configuration not stated) | · | · | -4.7 | 0.1 | · | ·
CCN(CC)C(=O)CSc1nnc(-c2cccs2)o1 | · | · | -3.0 | · | · | ·
CC/C(=C(/CC)c1ccc(OP(=O)(O)O)cc1)c1ccc(OP(=O)(O)O)cc1 | · | · | 0.7 | · | · | ·
Cc1cccc(-c2cccc3c4c([nH]c23)[C@@H]2C[C@H](N(C)C(=O)c3ccccc3C)[C@H]([C@H](C)O)CN2CC4)c1 | · | · | -5.4 | · | · | ·
COC(=O)[C@H](Cc1c[nH]c2ccccc12)NC(=O)Cc1c[nH]c2ccccc12 | 97.0 | 65.6* | 0.1 | -1.3 | -2.6 | -11.7
Cn1cncc1C#Cc1c(-c2ccc(S(C)(=O)=O)cc2)sc2ccccc12 | 92.0 | 102.9* | -8.0 | 1.7 | 44.7 | 97.0*
Cc1ccc(S(=O)(=O)c2nnn3c2nc(N2CCCCC2)c2ccccc23)cc1 | 91.0 | -0.7 | -0.3 | -1.7 | -15.2 | ·
O=C(CCS(=O)(=O)c1ccccc1)N(CCCN1CCOCC1)c1nc2ccc(F)cc2s1 | 104.0 | 58.4* | -4.9 | 0.3 | 4.4 | -7.3
O=C1C(=O)c2ccc(-c3ccccc3)cc2-c2ccccc21 | 100.0 | 74.4* | -13.5 | -0.7 | 15.4 | -0.5
O=C(N[C@H](Cc1ccccc1)C(=O)N1CCN(Cc2ccccn2)CC1)[C@H]1O[C@@H](n2ccc(=O)[nH]c2=O)[C@H](O)[C@@H]1O | · | · | -4.0 | -0.1 | · | ·
Cc1c([C@@H]2C[C@H]3CN(Cc4cccc(Cl)c4)C(=O)[C@]34CCCN24)cnn1C | 98.0 | 78.5* | 0.2 | -1.1 | 26.6 | -3.0
Cc1ccc(-c2nnc(N3CCCCCC3)c3ccccc23)cc1 | 97.0 | 65.7* | -4.6 | 0.1 | 7.1 | -12.1
Cc1ccc(C)c(N2CCN(CCCNC(=O)Cn3c(=O)c4cccn4c4cccnc43)CC2)c1 | 105.0 | 74.9* | -1.1 | 0.8 | 15.6 | -12.3
CC(=O)NCCN=Cc1sc2ccccc2c1O | 89.0 | 1.4 | -3.4 | -4.5 | 6.2 | ·
C/C(Cl)=C\Cn1c(NCCc2ccccc2)nc2c1c(=O)n(C)c(=O)n2C | 92.0 | 2.7 | · | -0.1 | 28.2 | ·
CC(=O)N1c2ccccc2S(=O)(=O)c2ccccc21 | 97.0 | -0.5 | 4.5 | -0.7 | 13.7 | ·
CCOC(=O)C1=CCN(S(=O)(=O)c2ccc(Br)cc2)C1c1ccc(F)cc1 (configuration not stated) | · | · | -0.5 | -1.8 | · | ·
N#CCOC(=O)[C@H](Cc1c[nH]c2ccccc12)NS(=O)(=O)c1ccc(Cl)cc1 | 95.0 | 57.1* | -3.4 | -0.8 | -13.6 | 51.7
CS(=O)(=O)c1nc(-c2ccc(F)cc2)cc(C(F)(F)F)n1 | 97.0 | 85.9* | -1.4 | 1.7 | · | 18.1
SMILES | ABCB6 inh 2 | Exocytosis inh | NR1D1 modulator | PG9 Ab binder | VLA-4 inh | Granule exo CP1
O=S(=O)(c1ccc(Cl)s1)N1CCC(c2nc3ccccc3o2)CC1 | · | · | -2.2 | · | · | ·
CCCc1cn(-c2ccc3c(c2)[C@]2(CC(=O)N(C)C2c2ccccc2)C(=O)N3CC(C)C)nn1 (some centres not stated) | · | · | 4.0 | · | · | ·
CCC(C)c1ccc(NC(=O)CSc2nnc(-c3cccc(C)c3)n2C)cc1 (configuration not stated) | · | · | -3.4 | · | · | ·
Cc1ccc(NC(=O)c2sc3ncnc(N4CCN(c5ccccn5)CC4)c3c2C)c(C)c1 | 101.0 | -0.9 | 7.7 | 1.3 | 11.8 | ·
O=C(CCc1ccccc1)N[C@H]1[C@H](OCc2ccccc2)CCC[C@@]12C(=O)N(Cc1ccccc1)c1ccc(-c3cnccn3)cc12 | · | · | -5.3 | · | · | ·
Cc1sc2ncnc(N3CCN(Cc4ccccc4)CC3)c2c1-c1ccc(F)cc1 | 100.0 | 65.4* | 4.7 | 0.1 | 0.8 | -11.3
COc1ccc(-c2csc3ncnc(N4CCN(c5ccccc5OC)CC4)c23)cc1 | 92.0 | 87.9* | 3.2 | 1.7 | 1.0 | -10.1
Cc1cc(Nc2cccc(Cl)c2)nc(-c2ccccc2O)n1 | 101.0 | 55.8* | 6.1 | 0.8 | -0.5 | -4.3
Cc1nnc(NC(=O)CSc2nnc(C(C)NC(=O)c3ccccc3F)n2C)s1 (configuration not stated) | 98.0 | 1.3 | 2.3 | 0.2 | 0.0 | ·
Cc1cc(-c2csc3ncnc(N4CCN(C)CC4)c23)cc(C)c1C | 93.0 | 96.2* | 3.9 | -2.1 | -5.9 | 1.2
CC(C)N(C[C@@H]1CSCCS(=O)(=O)N1)C1CCCCC1 | · | · | -1.7 | 0.9 | · | ·
Cc1cc(O)c2c(C)c(CC(=O)N3CCN(C(=O)C4COc5ccccc5O4)CC3)c(=O)oc2c1 (configuration not stated) | 99.0 | 2.7 | 2.7 | 6.2 | -5.0 | ·
COc1cccc(CCNC(=O)CCc2nc(-c3ccccc3F)no2)c1 | · | · | 0.4 | · | · | ·
O=S1(=O)c2c(cccc2N2CCC[C@@H]2CO)O[C@H]2CCN1C2 | · | · | -2.1 | · | · | ·
CCOC(=O)c1c(NC(=O)c2cccs2)sc2c1CCN(C(=O)OCC)C2 | 96.0 | 83.1* | -3.2 | -1.2 | 0.0 | 4.7
S=c1nccc(-c2ccc3c(c2)CCO3)[nH]1 | 103.0 | 59.2* | 0.8 | 5.0 | 7.2 | -12.4
c1cc2c3c(cccc3c1)NC1(CCCC1)N2 | 110.0 | 1.1 | 0.7 | -3.2 | · | ·
N#Cc1ccccc1S(=O)(=O)N1CCN(S(=O)(=O)c2ccc(Br)c(C(=O)O)c2)CC1 | 96.0 | 59.2* | -1.9 | -1.5 | 10.2 | -13.9
CCOC(=O)Nc1ccc2c(c1)N(C(=O)CCN(CC)CC)c1ccccc1S2=O (configuration not stated) | 99.0 | 72.9* | 4.2 | -2.4 | 1.4 | -7.7
O=C(Nc1cccc(F)c1)c1ccc2c(c1)OCO2 | 90.0 | -3.1 | 0.6 | -1.4 | 3.0 | ·
c1ccc(-c2csc3ncnc(N4CCN(Cc5ccc6c(c5)OCO6)CC4)c23)cc1 | 97.0 | 76.5* | 7.1 | 0.2 | i | -4.2
CCOC(=O)c1c(NC(C)=O)sc2c(OCC(O)CN(CC)CC)c(Br)ccc12 (configuration not stated) | 105.0 | 67.8* | -2.7 | 0.2 | -3.2 | 71.3*
c1ccc(CNc2c3ccccc3nc3ccccc23)cc1 | 94.0 | 61.0* | 12.2 | -2.9 | 19.5 | -4.0
COc1ccc(NC(=O)Nc2c(O)ccc3ccccc23)cc1 | 105.0 | 87.3* | -0.2 | -2.0 | -10.8 | -3.8
